SMILES strings stand for the structures. Out of some 290,000 compounds screened, about 150 (0.052%) were called active. For the sample, actives were picked, then their nearest neighbours and some compounds at random. Results with a measured potency or affinity are listed apart. Values without a mark were called inactive.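 Rule for the calls: active = inhibition of at least 50% with at least 30 cells and total cytoplasm GFP at most 10,000,000; inconclusive = under 30 cells or total GFP of 10,000,000 plus; inactive = the rest.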

Usually inhibition stands for the drop in the measured response relative to a control, in per cent.

Sequence of G-protein coupled receptor 35 (Homo sapiens) (Q9HC97 whole entry, looked up): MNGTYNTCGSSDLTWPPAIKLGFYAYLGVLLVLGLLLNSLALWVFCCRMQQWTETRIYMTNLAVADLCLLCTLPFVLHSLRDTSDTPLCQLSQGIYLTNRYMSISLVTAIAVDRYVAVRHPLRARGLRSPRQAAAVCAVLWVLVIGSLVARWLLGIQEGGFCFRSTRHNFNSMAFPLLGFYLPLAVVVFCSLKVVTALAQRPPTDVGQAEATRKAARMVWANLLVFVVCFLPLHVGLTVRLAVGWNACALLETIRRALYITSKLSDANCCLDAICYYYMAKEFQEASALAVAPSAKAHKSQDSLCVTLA

This test addresses G-protein coupled receptor 35 (Homo sapiens) (UniProt Q9HC97). Kind of test: GPR35 antagonists blocking zaprinast-driven arrestin recruitment, primary screen, imaging, U2OS, beta-arrestin-GFP, zaprinast agonist (AID 2058). As to conditions: U2OS GPR35 beta-arrestin-GFP translocation imaging, zaprinast antagonism; at 10 µM; active compounds read high.
Consider `NNC(=O)c1sc(-c2ccc(Cl)cc2)cc1N`, for which the inhibition was 10.1%.
Turning to `COc1ccc(C2=NOC(C(=O)Nc3cccc(O)c3)C2)cc1` (stereo unspecified), the inhibition is -13.8%.
For `O=C(Nc1cccc(-c2cn3ccccc3n2)c1)c1cc2ccccc2oc1=O`, the inhibition is -3.4%.
For `COc1cc(/C=N/O)cc(Cl)c1OC`, the inhibition is 1.8%.
Turning to `COc1ccc2cc3cc(C(=O)N4CCN(c5ccccc5)CC4)oc3nc2c1`, the inhibition was 6%.
Take `O=C(/C=C\c1ccccc1)NCC(=O)N/N=C/c1ccc(O)cc1O`: the inhibition is 10.7%.
For the compound `CN(C)/C=C1\C(=O)ON=C1c1ccccc1`, the inhibition was -9.5%.
On to `CC(=O)c1ccc(NC(=O)CCCN2C(=O)/C(=C/C(C)=C/c3ccccc3)SC2=S)cc1`, for which the inhibition was 19.4%.
On to `C/C(=N/NC(=O)CNC(=O)C1COc2ccccc2O1)c1cccc(O)c1` (stereo unspecified), for which the inhibition was 0.2%.
For `CC(=O)c1ccc(N2CCN(c3ncc(C(F)(F)F)cc3Cl)CC2)cc1` the value was -3.2%; for `Cc1ccc(-c2nnc(N3CC(C)OC(C)C3)c3ccccc23)cc1` (stereo unspecified), 13.6%; for `O=C(NN1CCOCC1)c1ccccc1Br`, 2.6%.
As for `Cn1c(SCc2ccc(Br)cc2)nc2c(c1=O)SCC2`, the inhibition was -9.1%.
With `CCOC(=O)N1CC=C2C(C#N)=C(N)C(C#N)(C#N)[C@H](c3ccc(OCC)c(OCC)c3)[C@H]2C1` the figure was -0.6%; with `COc1ccc(NC(=O)/C(Cl)=C(/Cl)S(=O)Cc2ccc(Cl)cc2)cn1` (stereo unspecified), 3.1%.
For the compound `CC(NC(=O)NC1CCCCC1)c1ccccc1` (stereo unspecified), the inhibition is 5.6%.
Regarding `N#C/C(=C\c1ccccc1OCC(=O)O)c1nc2ccccc2[nH]1`, the inhibition was -0.8%.
With `O=C(Nc1ccc(C2=NCCN2)cc1)c1ccc(C(=O)Nc2ccc(C3=NCCN3)cc2)c(Cl)c1` the figure was 101% (active).
With `CC(C)(C)OC(=O)N1CCN(c2ccc(CNC(=O)c3ccc(Cl)cc3)cc2)CC1` the figure was 4%; with `O=C(Nc1ccnn1C1CCN(Cc2ccc(OC(F)F)cc2)CC1)C1CCCC1`, 9.2%.
With `CCn1c2ccccc2c2cc(NC(=O)c3ccc([N+](=O)[O-])cc3)ccc21` the figure was -16.2%; with `COc1ccc(N2CCN(C(=O)C(=O)c3cn(CC(=O)N4CCCCCC4)c4ccccc34)CC2)cc1`, 2.6%.
Take `CC1CCCC(C)N1C(=O)c1cc2ncc(CCCl)cn2n1` (stereo unspecified): the inhibition was -11.5%.
In the case of `COc1ccc(C(=O)/C=C/C(=O)N(CC(=O)NC2CCCCC2)Cc2ccccc2)c(O)c1`, the inhibition was -0.1%.
With `Cc1cc(C)c(S(=O)(=O)N2CCCOC2CNC(=O)C(=O)NCc2cccs2)c(C)c1` (stereo unspecified), the inhibition was -5.9%.
With `O=C(NCc1ccco1)C(=O)NCC1OCCCN1S(=O)(=O)c1ccc(Cl)cc1` (stereo unspecified) the figure was -6.3%; with `COC(=O)C1CN(S(=O)(=O)c2cc(OC)ccc2OC)CCS1` (stereo unspecified), -8.4%; with `O=S(=O)(Nc1cc2nc3ccccc3nc2n1Cc1ccccc1)c1ccc(Cl)cc1`, 85.4% (active).
Consider `O=C1/C(=C\c2cc([N+](=O)[O-])ccc2O)SC(=S)N1Cc1ccc(Cl)cc1`, for which the inhibition is 61.1% (active).
For `CC1(C)CCCC2=C1CC1C(=O)N(O)C(=O)C1C2` (stereo unspecified) the value was 2.3%; for `COc1ccc(-c2nc(-c3cccc(C)c3)nc(Cl)c2C#N)cc1`, 13.1%; for `COc1ccc2nc(C)cc(NCc3cccc(C(F)(F)F)c3)c2c1`, -5.8%.
With `COc1ccc(C(=O)Nc2ccc(Cl)cc2C(=O)NCc2ccco2)cc1`, the inhibition was 14%.
For the compound `COc1ccc2c(c1)NC(c1cc(Cl)cc(Cl)c1O)c1cccn1-2` (stereo unspecified), the inhibition was 12.6%.
On to `Cc1ccc(CCNC(=O)CCS(=O)(=O)c2ccc(Br)cc2)cc1`, for which the inhibition was 3.1%.
Turning to `O=[N+]([O-])c1c(-c2cn[nH]c2)n[nH]c1-c1cn[nH]c1`, the inhibition was -2%.
`N#C/C(=C\c1ccc(N2CCOCC2)o1)C(=O)NC1CCCCC1`: the inhibition is 8.1%.
For `CCN(CC)c1ccc(/C=C(\C#N)c2ccccn2)cc1` the value was 15.1%; for `N#CC1=C(N)C(C#N)(C#N)C(c2cccnc2)C2CN(C(=O)OCc3ccccc3)CC=C12` (stereo unspecified), 8.1%.
Consider `CCC(C)[C@H](NC(=O)N1CCn2c1nc1ccccc12)C(=O)NCC1CCCO1` (stereo partly specified), for which the inhibition was -10.9%.
As for `CSc1nc2ccccc2cc1/C=C(\C#N)c1ccccc1`, the inhibition is 3.1%.
For `CCC(=O)Nc1ccc(C(=O)NNC(=O)c2ccc(C)cc2)cc1` the value was 9.3%; for `O=C(CCN1C(=O)/C(=C/c2ccc3c(c2)OCO3)SC1=S)Nc1ccccc1`, 15.7%; for `CCn1cnc2cc(NCc3ccc(OC)cc3)ccc21`, -12.4%.
Consider `S=c1[nH]nc(COc2ccccc2)n1/N=C/c1c(Cl)cccc1Cl`, for which the inhibition is 0.3%.
Consider `CN(C)c1ccc(/C=C/C(=O)c2cc(Cl)ccc2O)cc1`, for which the inhibition is 57.6% (active).
Regarding `O=C(CCn1cccn1)Nc1ccc2c(c1)OCCO2`, the inhibition is 18.7%.
Consider `O=c1c(Cc2ccc(F)cc2)c(O)ccn1Cc1cccc(Cl)c1`, for which the inhibition is -9.1%.
As for `O=S(=O)(Nc1nc2ccccc2s1)c1cc(F)ccc1F`, the inhibition was -10.3%.
Consider `N#C/C(=C/c1ccc(N2CCCCC2)cc1)c1cccc(F)c1`, for which the inhibition is 11.7%.
Regarding `COc1ccc(-c2nnc(-c3ccc(OCC(C)C)cc3)o2)cc1`, the inhibition is 4.6%.
`Cc1cccc(Oc2ncnc3onc(C)c23)c1`: the inhibition was -0.9%.
As for `NNC(=O)c1oc2nc(-c3cccs3)cc(-c3ccco3)c2c1N`, the inhibition is -11.1%.
As for `COc1cc(/C=N/O)ccc1OCc1ccccc1Cl`, the inhibition is -5.4%.
With `CCn1c(CC(=O)Nc2ccccc2F)nnc1SCC(=O)N1CCN(c2ccccc2)CC1`, the inhibition was -10.6%.
For `CC(C)(C)CC(C)(C)NC(=S)Nc1ccc(S(=O)(=O)N2CCOCC2)cc1` the value was -2.7%; for `COc1cc(N2CCCC2)c(OC)cc1/C=C(/C#N)c1cccc(F)c1`, 30.4%; for `CC(C)(C)NC(=O)CN(C(=O)C(=O)Nc1ccc2c(c1)OCCO2)C1CCCC1`, 15.5%.
For the compound `COc1ccc(CNc2cc(C)nc3ccc(OC)cc23)cc1`, the inhibition is 7.8%.
Regarding `CCOC(=O)N1CCN(C(=O)COC(=O)c2ccc(O)cc2O)CC1`, the inhibition was -5.5%.
As for `COCCCNC(=S)N(CCCN(C)C)Cc1cc2cc3c(cc2[nH]c1=O)OCCO3`, the inhibition was -7.4%.
